DT40 TDP1 no CPT = qHTS for Inhibitors of human tyrosyl-DNA phosphodiesterase 1 (TDP1): qHTS in cells in absence of CPT; DT40 Tdp1-/- hTDP1 cells, no CPT, ATP luminescence, 48 h; Potency, µM (top dose mostly 46.2 µM), for inactives: top-dose activity change, negative = growth inhibition, most hits filed as inhibitors; actives 15% (n = 420,000); AID 686978, 2013; further: potency means the concentration at half of the fitted maximal effect; nearly all actives have a fitted effect of over 55% in size
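Camptothecin absent (DMSO only). Human TDP1-complemented DT40 knockout cells, 400 cells/well, 37 °C for minimum 48 hr; ATP measured via CellTiter-Glo, 30 min dark incubation, luminescence.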
HT1080 IDH1KD tx = kills HT-1080 cells with IDH1 knockdown; Potency, µM (titrated, usually from 46.1 µM), for the others: top-dose activity, negative = toxicity, most hits filed as cytotoxic; actives 2% (n = 360,000); HT-1080 IDH1 knockdown viability, ATP luminescence, 48 h; AID 686971;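 further: potency means the concentration at half of the fitted maximal effect; 0% = DMSO wells and -100% = cell-free medium wells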
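Cytotoxicity counter-line: IDH1KD HT-1080, 48 h, CellTiter-Glo. Curves classed by r2, magnitude and activity.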
IL-1B inflam inh = blocks inflammasome-driven IL-1 beta release; THP-1 LPS/ATP IL-1B secretion, AlphaLISA, 16 h; stronger effect = lower value; activity change, % at 57.5 µM; actives 4.7% (n = 360,000); AID 743279; in the data active means activity change below about -50%; inconclusive means mostly about -30% to -49%
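THP-1 cells pretreated 1 hr with compounds (up to 57.5 uM final), then stimulated with LPS (250 ng/mL final) plus ATP (1.25 mM final); secreted IL-1B measured by AlphaLISA after 16 hr, decreased signal indicating inhibition.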
HT1080-NT tox = kills 2HG-producing HT-1080-NT fibrosarcoma cells | Potency, µM (doses to about 46.1 µM), for the others: at the highest dose activity, negative = less viability, hits mostly cytotoxic | actives 1.6% (n = 360,000) | HT-1080-NT fibrosarcoma viability, CellTiter-Glo ATP luminescence, 48 h;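 further: NT is the 2HG producing partner of a matched IDH1 knockdown line; potency means the concentration at half of the fitted maximal effect; 0% = DMSO-treated cells and -100% = media-only wells without cells; nearly all actives have a fitted effect of over 55% in size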
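A 48-hour cytotoxicity screen used HT-1080-NT cells plated 2 hours before compound delivery. ATP-based CellTiter-Glo luminescence measured viability, normalized to DMSO and no-cell controls.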
DT40 TDP1 CPT = growth inhibition of DT40 Tdp1-/-;hTDP1 cells with camptothecin (screen for TDP1 inhibitors) | actives 12% (n = 420,000) | Potency, µM (top dose mostly 46.2 µM), without a hit: at the top dose activity change, negative = growth inhibition, actives largely listed as inhibitors | chicken DT40 Tdp1-/-;hTDP1 cells + 20 nM CPT, ATP luminescence, 48 h | AID 686979; further: potency means the concentration at half of the fitted maximal effect; nearly all actives have a fitted effect of over 55% in size
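Chicken DT40 Tdp1-/- cells stably complemented with human TDP1 were seeded at 400 cells/well in medium containing 20 nM camptothecin, exposed to pin-transferred compounds, and grown at 37 °C for at least 48 hr. Viability was read as ATP luminescence.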
* = called active by the depositor; ? = inconclusive; / = not tested or not shown; [ ] = remark or other dose. This is a sample that favours compounds with a hit; in the whole collection about 19% have one here. Unless noted, the call rests on the fitted dose curve; in most records, active means well fitted curve in the direction sought with a large enough effect; inconclusive means small, poorly fitted or top-dose-only effect, or another doubt; inactive means no such curve, though single readings can be large; an effect the other way counts as inactive or inconclusive. Unless noted, on the % scale 0 is the no-effect control and ±100 the full control effect.

SMILES	DT40 TDP1 no CPT	HT1080 IDH1KD tx	IL-1B inflam inh	HT1080-NT tox	DT40 TDP1 CPT
COc1ccc(/C=N/NS(=O)(=O)c2ccccc2)cc1OS(=O)(=O)c1ccccc1	-25.4%	0.4%	8.7	7.3%	-12.0%
O=C(Nc1cccc(Cl)c1)C1CCCN(c2nn3cc(-c4ccc(F)cc4)nc3s2)C1 (configuration not stated)	23.1µM*	/	/	/	?
COCCNC(=O)C1(C)CCCN(Cc2c(C)nn(-c3ccccc3)c2C)C1 (configuration not stated)	-5.9%	17.8%	8.9	20.4%	4.2%
COc1nc(-c2cccs2)cc(-c2ccc(C)cc2)c1C#N	12.6µM*	?	35.0	?	10µM*
Cc1ccsc1-c1nc(CSCC(=O)N2CCN(c3ccccc3)CC2)c(C)o1	?	-9.7%	-15.5	-5.3%	14.6µM*
COC(=O)c1sccc1NC(=O)Nc1ccccc1OC	-4.3%	0.6%	-0.6	-1.8%	-5.7%
COc1ccc(NC(=O)c2cc(Br)ccc2Cl)c([N+](=O)[O-])c1	-14.8%	-29.0%	-4.1	-26.9%	1.0%
O=C(C[n+]1ccccc1Cl)c1ccccc1	-25.7%	/	/	/	-7.6%
CCOc1ccccc1NC(=O)C1CCCN1S(=O)(=O)c1ccccc1C(F)(F)F (configuration not stated)	20.6µM*	4.5%	13.2	0.8%	20.6µM*
COC(=O)C1CC23C=CCN4CCC5(c6ccccc6NC15C2C)C43 (configuration not stated)	1.3µM*	0.731µM*	38.1	0.581µM*	1.03µM*
O=C(Nc1cnc(N2CCC(N3CCCCC3)CC2)c(C(=O)O)c1)c1ccc(Br)cc1	-9.4%	/	/	/	1.5%
O=C(/C=C/c1ccc2c(c1)OCO2)NCCS(=O)(=O)N1CCN(c2ccc(F)cc2)CC1	-26.4%	?	3.4	-29.8%	?
COc1ccc(S(=O)(=O)Nc2cc(OC)c(NC(=O)c3ccco3)cc2OC)cc1	-29.5%	0.5%	28.8	-2.6%	-18.3%
CCOc1cc(C#N)c(NC(=O)c2cccnc2)cc1OCC	1.84µM*	5.17µM*	49.0	?	1.3µM*
CCc1ccc(NC(=O)CCNS(=O)(=O)c2ccc3c(c2)oc(=O)n3C)cc1	-15.2%	/	/	/	-15.8%
O=C(c1cccc(F)c1)N(Cc1cc2cc3c(cc2nc1N1CCOCC1)CCC3)CC1CCCO1 (configuration not stated)	-0.9%	/	/	/	7.9%[9.04 µM]
Cc1sc2ncnc(N3CCC(C(=O)N(C)CC(=O)Nc4cccc(F)c4)CC3)c2c1C	13µM*	?	?	?	9.2µM*
CN(Cc1ccccc1)C(=O)CN1C(=O)NC2(CCCc3sccc32)C1=O (configuration not stated)	-35.6%	1.4%	-13.0	-5.3%	0.3%
COc1ccc(CC(=O)NCC2CCCN(Cc3ccccc3Cl)C2)cc1 (configuration not stated)	-26.3%	2.9%	9.2	6.8%	-27.5%
COC(=O)C1CCN(C(=O)COC(=O)/C=C/c2ccc(O)c(OC)c2)CC1	-0.2%	9.4%	30.8	-6.5%[9.24 µM]	-12.3%
CCOC(=O)[C@]12CCCC=C1N(Cc1ccc(Cl)cc1Cl)C(=O)[C@H](CC(=O)NCC1CCCCC1)C2	?	?	-62.4*	?	23.1µM*

High-throughput results (PubChem)
